Hits are enriched below; roughly 17% of the tested compounds scored in any of these assays.
ATXN viability: reduces viability in counter-screen for ATXN expression inhibitors. S2 cells (HEK-293 line with an ATXN2-luciferase reporter) viability, CellTiter-Fluor protease fluorescence, 24 h. Potency, µM (doses to about 56.7 µM), most hits filed as cytotoxic. 400,000 compounds, 0.49% hits; also: nearly all actives have a fitted effect of over 40% in size
TDP1 cell CPT: DT40-hTDP1 cell growth loss with CPT; Potency, µM (series often up to 46.2 µM), for inactives: at the highest dose activity change, negative = growth inhibition, hits mostly inhibitors; chicken DT40 Tdp1-/-;hTDP1 cells + 20 nM CPT, ATP luminescence, 48 h; 420,000 compounds, 12% hits; also: % is scaled to controls: 0 for no effect and ±100 for the full control effect; nearly all actives have a fitted effect of over 55% in size
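Cell growth measured by CellTiter-Glo luminescence after a minimum 48 h, 37 C compound exposure with 20 nM CPT in Tdp1-knockout DT40 cells stably expressing hTDP1, seeded 400/well; qHTS titration format.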
ATXN2 expr inh: ATXN2 expression inhibition | HEK-293 ATXN2-luciferase reporter, luminescence, 24 h | Potency, µM (doses to about 57 µM), without a hit: top-dose activity change, negative = inhibition, most hits filed as inhibitors | 360,000 compounds, 0.72% hits | AID 1745845; also: % is scaled to controls: 0 for no effect and ±100 for the full control effect; nearly all actives have a fitted effect of over 55% in size
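ATXN2-luciferase reporter cells (luciferase flanked by upstream and downstream ATXN2 gene portions) were treated 24 h at 37 °C with compounds at up to 57 uM. SteadyGlo luminescence gave expression; GF-AFC fluorescence gave viability.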
TGFb inhibitor: TGF-b pathway inhibition | HepG2 CAGA-GFP TGF-b/SMAD3 reporter, GFP fluorescence, 18 h; TGF-beta stimulated, 500 pg/mL final | Potency, µM (highest dose often 46.1 µM), for the others: at the highest dose activity, negative = inhibition, usual class: inhibitors | 410,000 compounds, 1.2% hits; also: % is scaled to controls: 0 for no effect and ±100 for the full control effect; nearly all actives have a fitted effect of over 65% in size
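Per well, imaged GFP fluorescence of HEPG2 CAGA-GFP cells gives the signal; cells get compound, then TGF-beta (500 pg/mL final), 18 h at 37 degrees C; %Activity versus -TGF-beta and +DMSO controls.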
HepG2 tox: counter-screen for TGF-b inhibitors: cytotoxicity in HepG2 cells; AID 588856; Potency, µM (doses to about 46.1 µM), for inactives: at the top dose activity change, negative = cytotoxicity, most hits filed as cytotoxic; 410,000 compounds, 0.76% hits; HepG2 CAGA-GFP viability, ATP luminescence, 18 h
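CellTiter-Glo luminescence gave cytotoxicity after 18 hours at 37 degrees C. The cells were HepG2 CAGA-GFP in 1% FBS DMEM, stimulated with 500 pg/mL TGF-beta after compound addition. %Activity was normalised to no-cell wells (complete cell-killing) and DMSO (no toxicity), and curves were fitted and classified.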
DT40 TDP1 no CPT: qHTS for Inhibitors of human tyrosyl-DNA phosphodiesterase 1 (TDP1): qHTS in cells in absence of CPT; DT40 Tdp1-/- hTDP1 cells, no CPT, ATP luminescence, 48 h; Potency, µM (titrated, usually from 46.2 µM), without a hit: at the highest dose activity change, negative = growth inhibition, hits mostly inhibitors; 420,000 compounds, 15% hits; AID 686978, 2013; also: % is scaled to controls: 0 for no effect and ±100 for the full control effect; nearly all actives have a fitted effect of over 55% in size
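Growth of hTDP1-complemented DT40 Tdp1-knockout cells is measured by ATP luminescence after at least 48 hr compound exposure at 37 °C, with DMSO substituting for the 20 nM CPT used in the parallel screen.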
The depositor's hits bear a star; i = inactive; u = inconclusive; x = not tested or not shown; [ ] = another dose, or the depositor's remark. Calls follow the shape of the dose curve; as a rule, active = well fitted curve in the direction sought with a large enough effect; inconclusive = small, poorly fitted or top-dose-only effect, or another doubt; inactive = no such curve, though single readings can be large; an effect the other way counts as inactive or inconclusive. Potency is read from the fitted curve at half-maximal effect.

SMILES	ATXN viability	TDP1 cell CPT	ATXN2 expr inh	TGFb inhibitor	HepG2 tox	DT40 TDP1 no CPT
Cc1cnccn1	x	u	x	u	-34%	11%
O=C(Cn1[nH]c(=O)c2ccccc2c1=O)Nc1cccc(S(=O)(=O)N2CCCCCC2)c1	i	-7%	-24%	-9%	-6%	u
COc1cccc(-c2nc(S(=O)(=O)c3ccc(C)cc3)c(N3CCCCCC3)o2)c1	i	23µM*	-5%	-24%	-14%	4.6µM*
ClN=C1C=CC=CC1=NCl	i	16µM*	4%	u	-9%	u
O=C(Nc1ccc(Cl)cc1)c1ccc(-n2cncn2)c([N+](=O)[O-])c1	i	u	-14%	-16%	-4%	16µM*
O=[N+]([O-])c1ccc(CSc2ncnc3c2ncn3[C@@H]2O[C@H](CO)[C@@H](O)[C@H]2O)cc1	i	u	1%	1%	-33%	13µM*
COc1ccc(CCNC(=O)c2ccc(N(C)S(=O)(=O)c3ccccc3)cc2)cc1	i	u	-13%	9%	4%	u
CN(c1ccccc1C(=O)Nc1ccc2ccccc2c1)S(C)(=O)=O	u	-19%	-29%	0%	16%	-2%
CC1CCc2c(sc(NC(=O)Cc3ccccc3)c2C(=O)Nc2ccc(Cl)cc2)C1 (centres undefined)	x	15µM*	x	-4%	-3%	u
COc1ccc(CCN2C(=O)NC(NS(=O)(=O)c3ccccc3)(C(F)(F)F)C2=O)cc1OC (centres undefined)	i	2%	12%	0%	-23%	4%
O=C(Nc1ccccc1)C(c1ccccc1)C1CCCC1 (centres undefined)	i	-6%	-20%[11.3 µM]	u	-41%	-22%
C=C(NC(=O)C(=C)NC(=O)c1csc(C2=N[C@@H]3c4csc(n4)[C@H]4NC(=O)c5csc(n5)[C@H]([C@](C)(O)[C@@H](C)O)NC(=O)[C@H]5CSC(=N5)C(=CC)NC(=O)C([C@@H](C)O)NC(=O)c5csc(n5)[C@]3(CC2)NC(=O)[C@H](C)NC(=O)C(=C)NC(=O)[C@H](C)NC(=O)C([C@@H](C)CC)NC2C=Cc3c([C@H](C)O)cc(nc3C2O)C(=O)O[C@@H]4C)n1)C(N)=O (some centres undefined)	u	7.2µM*	x	x	x	5.1µM*
CCOC1=C2[C@H](c3ccc(CC)cc3)N(S(=O)(=O)c3ccc(C)cc3)C[C@H]2C(C#N)(C#N)C(C#N)(C#N)C1	i	3.7µM*	-25%	u	-66%	3.3µM*
CC(C)(C)c1ccc(O)c(N=Cc2cc(Br)ccc2O)c1	i	u	x	-7%	2%	26µM*
COc1ccccc1Oc1ccnc2cc(Cl)ccc12	i	u	-8%	-29%	-1%	u
O=C(Nc1ccc(Cc2ccncc2)cc1)C1CCC(N2C(=O)C3CCCCC3C2=O)CC1 (centres undefined)	i	u	2%	-13%	-3%	u
CCCC(O)(c1ccccc1)C(CN1CCOCC1)c1ccccc1 (centres undefined)	i	21µM*	-4%	0%	-1%	u
CCC(=O)N1c2ccccc2CC1C(=O)NCCCN1CCN(c2ccc(OC)cc2)CC1 (centres undefined)	i	u	-9%	22%	3%	u
O=C(Nc1nsc(-c2ccccc2)n1)c1ccc(F)cc1	i	-5%	35%	-5%	2.8µM*	4%
O=C(c1cccc(Cl)c1)n1nc(-c2ccco2)nc1NCc1cccs1	i	-13%	20%	-25%	-106%	-23%
CCc1noc2c1/C(=N\O)CC(c1ccccc1)C2 (centres undefined)	i	u	-11%	1%	-50%	16µM*
CC(O)Cn1nc([N+](=O)[O-])nc1N (centres undefined)	i	4%	3%	-12%	5%	14%
CCOC(=O)c1cnc2c(C)cc(C)cc2c1Nc1cccc(C(=O)O)c1	i	13µM*	14%	-1%	-17%	15µM*
COc1cccc(-c2nc(NCc3ccco3)c3ccccc3n2)c1O	u	-19%	-39%	-29%	-35%	-18%
COc1cc2sc(-c3ccccc3OC)c(-c3ccc(OCCN4CCCCC4)cc3)c2cc1OC	25µM*	u	u	u	16µM*	u
SMILES	ATXN viability	TDP1 cell CPT	ATXN2 expr inh	TGFb inhibitor	HepG2 tox	DT40 TDP1 no CPT
Cc1cccc(OC(C)C(=O)N2CCC(c3nc4ccccc4o3)CC2)c1C (centres undefined)	x	u	x	-22%	-32%	23µM*
O=[N+]([O-])c1ccccc1S(=O)(=O)N1CCN(c2ccccn2)CC1	i	-25%	x	7%	-5%	-24%
COCCNC(=O)C1(C)CCCN(Cc2cc(C(F)(F)F)ccc2Cl)C1 (centres undefined)	i	u	-5%	-16%	-17%	u
COc1cc(C(=O)Nc2cc3c(cc2N2CCCCC2)n(C)c(=O)n3C)cc(OC)c1OC	i	21µM*	x	-17%	-48%	15µM*
CCCCCCOc1ccc(C(=N)N(CCCC)CCCC)c2ccccc12	x	4.2µM*	x	x	x	2.7µM*
Cn1c(SCc2nnc(-c3ccc(F)cc3)o2)nnc1C1COc2ccccc2O1 (centres undefined)	i	-27%	-5%	-24%	0%	u
O=C(c1ccncc1)c1ccc(NS(=O)(=O)c2ccc(Br)s2)cc1	i	16µM*	-7%	2%	-32%	18µM*
CCC1CN(C(=O)N2CCC(C(=O)NCCN(C)C)CC2)c2ccccc2O1 (centres undefined)	x	2%	x	-11%	-1%	-7%
CCOc1ccc(OCC)c(NS(=O)(=O)c2cc(Br)cc3c2N(C(C)=O)C(C)C3)c1 (centres undefined)	i	u	0%	u	-25%	13µM*
O=S1(=O)C[C@H](N2CCOCC2)[C@@H](COCc2ccccc2)N1	i	-16%	6%	-9%	-11%	-23%
FC(F)Sc1ccc(N=C2NN=C(c3ccc4c(c3)OCCO4)CS2)cc1	x	18µM*	x	u	-25%	21µM*
COCCCNC(=O)C[C@@H]1C[C@@]2(C(=O)OC)CC(C)(C)CC=C2N(Cc2ccc3c(c2)OCO3)C1=O	x	13%	x	x	x	u
COc1cccc(NC(=O)c2oc3ccccc3c2NC(=O)c2ccc3c(c2)OCO3)c1	i	14µM*	37%	-2%	-48%	u
CCOC(=O)N/N=C/c1ccccc1F	u	15%	0%	4%	4%	10%
COc1ccc(CC(=O)Nc2ccc(S(=O)(=O)N3CCCCC3)cc2)cc1OC	i	u	u	-19%	-53%	u

Assay outcomes: PubChem, National Center for Advancing Translational Sciences (NCATS)
